High-throughput results from PubChem.
The list is not random: actives were taken first. Their share in the collection is about 7.3%.
ELG1 genotox: genotoxicity induction in ELG1-luciferase HEK293T cells. HEK293T ELG1-luciferase reporter, luminescence, 16 h. Potency, µM (doses to about 46 µM), without a hit: at the top dose activity change, positive = activation, hits mostly activators. hit rate 1.3% among 330,000. AID 504466; note: % of control where 0% means no effect; nearly all actives have a fitted effect of over 60% in size
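DMSO vehicle served as control against compound-treated ELG1-luciferase HEK293T cells; exposure lasted 16 hr at 37 °C and 5% CO2, followed by ONE-Glo luminescence detection after 30 min.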
NPC1 prom act: activates the NPC1 promoter; Huh7 NPC1 promoter luciferase reporter, 24 h; Potency, µM (doses to about 9.22 µM), for inactives: top-dose activation, hits mostly activators; hit rate 2.4% among 320,000; AID 485313; note: % of control where 0% means no effect; nearly all actives have a fitted effect of over 60% in size
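Luciferase expression driven by the NPC1 promoter was measured in stably transfected Huh7 cells after a 24 h compound incubation, using a luciferase reagent and a luminescence read.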
FLuc modulator: inhibits or activates purified firefly luciferase, miR-21 counter-screen. P08659. purified FLuc, Km substrates, luminescence inhibition. Potency, µM (titrated, usually from 57.5 µM), inactives show at the highest dose activity change, negative = inhibition, usual class: inhibitors. hit rate 6.9% among 360,000;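 note: plate controls were vehicle for no effect and reference inhibitor for full effect; nearly all actives have a fitted effect of over 55% in size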
Target sequence (P08659 whole entry, looked up): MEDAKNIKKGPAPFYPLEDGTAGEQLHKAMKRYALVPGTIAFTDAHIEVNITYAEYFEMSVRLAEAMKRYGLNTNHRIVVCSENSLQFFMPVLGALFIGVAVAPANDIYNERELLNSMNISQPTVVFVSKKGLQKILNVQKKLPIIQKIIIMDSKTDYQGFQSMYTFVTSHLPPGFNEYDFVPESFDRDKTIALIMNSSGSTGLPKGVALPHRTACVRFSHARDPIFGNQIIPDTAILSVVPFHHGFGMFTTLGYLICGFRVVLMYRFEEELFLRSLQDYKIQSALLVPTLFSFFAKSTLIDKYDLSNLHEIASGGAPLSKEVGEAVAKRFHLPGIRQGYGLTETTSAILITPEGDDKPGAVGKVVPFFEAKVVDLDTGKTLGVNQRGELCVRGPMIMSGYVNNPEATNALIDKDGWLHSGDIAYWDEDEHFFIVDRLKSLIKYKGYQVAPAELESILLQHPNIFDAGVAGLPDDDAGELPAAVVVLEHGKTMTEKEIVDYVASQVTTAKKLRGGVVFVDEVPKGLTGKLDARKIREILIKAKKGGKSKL
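Purified P. pyralis luciferase, 10 nM final, with Km-level 10 uM D-luciferin and 10 uM ATP in 50 mM Tris acetate pH 7.5, 10 mM Mg acetate, 0.01% Tween-20, 0.05% BSA; 6-point qHTS titration about 60 µM downward; luminescence read.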
Luc counter: Kinase-Glo luciferase inhibition (counter-screen). Q27757. Kinase-Glo luciferase, ATP luminescence, 8 min. Potency, µM (top dose mostly 38.3 µM), for inactives: top-dose activity change, negative = inhibition, hits mostly inhibitors. hit rate 0.28% among 200,000. AID 1379; note: % is set by controls: 0 for no effect and ±100 for the full control effect; nearly all actives have a fitted effect of over 60% in size
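Light output from Kinase-Glo luciferase with luciferin and 10 uM ATP in 50 mM imidazole pH 7.2, KCl, MgCl2, Tween 20, BSA; compound pin-delivered, 8-min ambient incubation, then luminescence read.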
SMN2 splice up: enhancers of SMN2 splice variant expression; HEK293 SMN2-luciferase splicing reporter, luminescence, 30-36 h; hit rate 2.8% among 210,000; Potency, µM (titrated, usually from 46.1 µM), inactives show top-dose activity change, positive = activation, usual class: activators; AID 1458; note: % of control where 0% means no effect; nearly all actives have a fitted effect of over 55% in size
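qHTS luciferase splicing reporter: luminescence rises when SMN2 exon 7 is included in transfected HEK293 cells. Compound exposure lasted 30-36 h at 37C, with 4.5 mM final sodium butyrate as control, followed by a ONE-Glo read.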
Rab9 prom act: Rab9 promoter activation; AID 485297; Potency, µM (doses to about 9.22 µM), without a hit: at the top dose activation, negative = inhibition, hits mostly activators; hit rate 2.8% among 320,000; Huh7 Rab9 promoter-luciferase reporter, luminescence, 24 h; note: % of control where 0% means no effect; nearly all actives have a fitted effect of over 60% in size
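Quantitative HTS format; Huh7 Rab9-luciferase reporter cells (1500/well) receive compound 2 h post-plating, incubate 24 h at 37 °C, then get luciferase reagent for 10 min before luminescence reading.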
* hit, by the source's call; ? = inconclusive; · = no result given; [ ] = dose if it differs, or a comment. Calls come from the whole dose curve; as a rule, active = well fitted curve in the direction sought with a large enough effect; inconclusive = small, poorly fitted or top-dose-only effect, or another doubt; inactive = no such curve, though single readings can be large; an effect the other way counts as inactive or inconclusive. Potency is the fitted concentration of half-maximal effect.

SMILES	ELG1 genotox	NPC1 prom act	FLuc modulator	Luc counter	SMN2 splice up	Rab9 prom act
Cc1cc2c(C)nc(-c3ccccc3)nc2o1	16µM*	?	19µM*	0%	28µM*	?
O=C(c1cccc(N2C(=O)C3C4C=CC(C4)C3C2=O)c1)N1CCN(c2ccc(F)cc2)CC1 (stereo unspecified)	-6%	2%	0%	·	·	-8%
CC1(C)[C@@H]2CC[C@@](C)(C2)[C@H]1OC(=O)c1ccccc1C(=O)O	·	·	·	0%[7.66 µM]	3%[9.22 µM]	·
O=[N+]([O-])c1cccc(/C=N/Nc2nccnc2Cl)c1	?	2.8µM*	12µM*	10µM*	?	2µM*
Cc1nn(CCC(=O)N2CCN(c3ccccc3)CC2)c(C)c1S(=O)(=O)N1CCCC1	·	·	-1%	·	·	·
CC(=O)Nc1ccc(N/C(=N\S(=O)(=O)c2ccccc2)c2ccccc2)cc1	-2%	-1%	2%	·	·	9%
CCc1ccc(NC(=O)c2cc3ccccn3n2)cc1	·	·	1.9µM*	·	·	·
Cc1ccc(NC(=O)c2ccccc2)s1	?	0.71µM*	2.7µM*	?	2µM*	0.63µM*
O=C(Nc1ccc(Cl)cc1)C1C2CCCCC21 (stereo unspecified)	?	4µM*	4.8µM*	·	·	4µM*
CC(C)c1cnc2c(c1SCC(=O)NCc1ccccc1Cl)c(=O)n(C)c(=O)n2C	·	·	-3%	·	·	·
CC(=O)c1cccc(NC(=O)COC(=O)c2ccccc2C)c1	?	?	21µM*	·	·	27%
O=C1C(C=NCc2cccnc2)=C(O)c2ccccc21	2.1µM*	14%	1.9µM*	·	·	?
Cc1ccc(OCC(=O)Nc2c(C(=O)c3ccc(Cl)cc3)oc3ccccc23)cc1C	·	·	1%	·	-2%	·
CCCN1CCN(c2ncnc3sc(C(=O)Nc4c(C)cc(C)cc4C)c(C)c23)CC1	·	·	2%	·	·	·
Cc1ccsc1C(=O)OC1CCOC1=O (stereo unspecified)	0%	-2%	2%	-1%	25µM*	-1%
CN(C)C(=S)Nc1nc2ccccc2s1	?	?	12µM*	-1%	·	?
Cc1cc(/C=C2\SC(=O)N(C)C2=O)c(C)n1-c1ccc(S(N)(=O)=O)cc1	0%	10%	-18%	·	·	16%
O=c1c2sccc2nc(SCc2cc(=O)n3ccccc3n2)n1Cc1ccccn1	?	?	-3%	-2%	13µM*	4µM*
COc1ccc2[nH]c(=O)c(CN(C(=O)c3cccc(Cl)c3)c3ccccc3OC)cc2c1	·	·	5%	·	13%	·
CC1(C(=O)OCC(=O)Nc2ccc3ccccc3c2)CC1(Cl)Cl (stereo unspecified)	1%	17%	19µM*	-1%	0%	26%
CCOC(=O)c1ccccc1NC(=O)CSc1nc2ncccc2o1	·	·	0%	·	·	·
O=C(OCc1nnc(-c2ccc(Br)cc2)o1)c1ccco1	1%	-3%	21µM*	·	·	0%
COc1ccc(OC(=O)c2nc(SCc3ccccc3C)ncc2Cl)cc1	·	·	3%	·	4%	·
CC(CO)(CO)N=Cc1cc(I)cc(I)c1O	·	·	·	-4%[7.66 µM]	-11%[9.22 µM]	·
CCc1nc2nc(C)cc(Nc3ccc(Br)cc3F)n2n1	·	·	1%	·	16%	·
SMILES	ELG1 genotox	NPC1 prom act	FLuc modulator	Luc counter	SMN2 splice up	Rab9 prom act
O=C(CCN1C(=O)S/C(=C\C=C\c2ccccc2)C1=O)Nc1ccc(O)cc1	13µM*	3.5µM*	?	·	·	3.5µM*
Cc1ccc(-c2nnc(-c3ccccc3Br)o2)cc1	?	4µM*	0.76µM*	·	·	4µM*
O=C(Nc1ccccc1)c1ccc2c(c1)CCN2S(=O)(=O)c1ccccc1	-6%	10%	-3%	·	·	-2%
CC(C)c1cc(C(=O)NC2CCCCC2)no1	?	?	17µM*	-2%	11µM*	?
N#Cc1ccsc1NC(=O)COc1ccc(-c2nnco2)cc1	?	?	15µM*	5%	?	?
Nc1c(C(=O)Nc2ccccc2)nnn1-c1ccc2c(c1)OCCO2	0.18µM*	0.22µM*	0.85µM*	·	·	0.1µM*
c1csc(-c2cnc3ccccc3n2)c1	?	4µM*	11µM*	-6%	?	?
O=C(Cc1ccccc1)Nc1ccc(NC(=O)c2cccs2)cc1	6%	3%	2%	-6%	25%	25%
COc1ccc(-c2ccc(SCC(=O)N3CC(=O)Nc4ccccc43)nn2)cc1	3%	25%	3µM*	·	·	28%
Cc1ccc(N2CC(NC(=O)Cc3cccs3)CC2=O)cc1C (stereo unspecified)	·	·	2%	·	·	·
O=C(Nc1ccc(N2CCCC2)cc1)c1ccc2ccccc2c1	?	?	1.3µM*	-10%	2.5µM*	0.89µM*
Cc1ccccc1NC(=O)Nc1ccccc1C(N)=O	7%	-1%	-12%	2%	·	-2%
Cc1cccc(Cn2c(=O)n(CC3CCC(C(=O)N4CCOCC4)CC3)c(=O)c3sccc32)c1 (stereo unspecified)	·	·	6%	·	·	·
Nc1c(C(=O)N2CCOCC2)sc2nc3c(cc12)CCC3	2.9µM*	1.3µM*	7.6µM*	11µM*	11µM*	0.89µM*
COCC(=O)Nc1cc(C(=O)Nc2ccccc2C)ccc1Cl	4%	7%	?	-9%	11%	6%
Cn1c(=O)c2nc(SCC(=O)Nc3cc(Cl)cc(Cl)c3)n(C)c2n(C)c1=O	·	·	-4%	·	·	·
Cc1ccc(/C=N/NC(=O)c2ccccn2)o1	?	?	24µM*	-11%	?	?
CCCn1c(C)nc2c(NCCCCN3CCCC3)nc(C)nc21	·	·	·	-3%	6%	·
COc1cc(/C=N\NC(=O)c2ccc(-c3ccccc3)cc2)cc(Br)c1O	-11%	0%	11µM*	·	·	5%
C[C@H]1Cc2c(-c3ccccc3)nc3c(c2CO1)CN(C(=O)c1ccco1)CC3	·	·	·	-2%[7.66 µM]	3%[9.22 µM]	·
CC(C)(C)c1ccc(OCC(=O)Nc2ccc(-c3nc4cccnc4o3)cc2)cc1	·	·	0%	-1%	20%	·
Cc1ccc(-n2nc(CO)c(C(=O)NCCCCc3ccccc3)n2)cc1	·	·	6%	·	21%	·
Cc1cc(C)c2[nH]c(C(=O)Nc3ccc4c(c3)OCO4)cc2c1	1%	?	12µM*	·	·	?
